Experimental findings from publication PMC7862700, “An all-to-all approach to the identification of sequence-specific readers for epigenetic DNA modifications on cytosine” are described below.

Assay in all cases: DAPPL (digital affinity profiling via proximity ligation, sequencing); 10 mM Tris-HCl pH 7.5, 50 mM NaCl, 1 mM DTT, 4% glycerol, room temperature, 30 min; GST-TFs on glutathione beads, 16-mer random dsDNA library, 0.1% formaldehyde crosslink after washing; high values mean tight binding
Assay [1] has as its target T1, FLI1 (Homo sapiens, UniProt Q01543 1-452).
T1 sequence: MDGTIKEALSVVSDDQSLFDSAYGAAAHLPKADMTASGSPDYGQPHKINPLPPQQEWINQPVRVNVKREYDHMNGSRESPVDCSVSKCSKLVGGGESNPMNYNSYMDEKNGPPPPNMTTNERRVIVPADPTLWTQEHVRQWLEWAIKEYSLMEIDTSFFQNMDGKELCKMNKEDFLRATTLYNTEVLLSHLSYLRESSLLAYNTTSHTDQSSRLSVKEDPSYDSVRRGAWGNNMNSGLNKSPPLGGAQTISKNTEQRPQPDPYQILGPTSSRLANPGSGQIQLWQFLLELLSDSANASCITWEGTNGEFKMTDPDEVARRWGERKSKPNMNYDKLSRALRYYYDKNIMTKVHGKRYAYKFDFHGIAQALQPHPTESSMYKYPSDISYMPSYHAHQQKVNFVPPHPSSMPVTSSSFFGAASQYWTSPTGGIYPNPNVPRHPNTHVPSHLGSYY
To be noted: protein: recombinant; tags: N-terminal GST; dsDNA, one strand shown. The method, boiled down:
(§1)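 Sequencing on an Illumina NextSeq500 followed washing, crosslinking with 0.1% formaldehyde, proximity ligation (BsaI/T4 ligase, 1 h, 37 °C) and PCR amplification of pools that had been incubated for 30 min at room temperature with 200 nmole of a random double-stranded 16-mer DNA library in Tris/NaCl/DTT/glycerol buffer. Each pool held DNA-barcoded human transcription factors, expressed in yeast as GST fusions and captured on glutathione beads, plus a tag-only sample. Binding signal is a hexamer's read frequency for a factor divided by its frequency in the tag-only sample.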

Assay [2] has as its target T2, ELK1 (Homo sapiens, UniProt P19419 1-428).
T2 sequence: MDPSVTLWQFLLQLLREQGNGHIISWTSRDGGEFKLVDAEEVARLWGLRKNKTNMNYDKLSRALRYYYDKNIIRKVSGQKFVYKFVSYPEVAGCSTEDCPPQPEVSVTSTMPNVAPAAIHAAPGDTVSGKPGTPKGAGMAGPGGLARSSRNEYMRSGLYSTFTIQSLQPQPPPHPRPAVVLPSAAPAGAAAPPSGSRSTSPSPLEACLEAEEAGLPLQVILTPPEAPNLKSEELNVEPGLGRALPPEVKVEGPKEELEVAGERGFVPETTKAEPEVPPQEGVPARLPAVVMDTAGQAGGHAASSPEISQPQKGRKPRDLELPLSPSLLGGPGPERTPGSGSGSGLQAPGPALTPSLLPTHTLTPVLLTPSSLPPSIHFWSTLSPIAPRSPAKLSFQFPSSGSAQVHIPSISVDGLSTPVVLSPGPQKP
To be noted: protein: recombinant; tags: N-terminal GST; dsDNA, one strand shown. The method in brief:
as §1

In assay [3] the target is T3, GABPA (Homo sapiens, UniProt Q06546 1-454).
T3 sequence: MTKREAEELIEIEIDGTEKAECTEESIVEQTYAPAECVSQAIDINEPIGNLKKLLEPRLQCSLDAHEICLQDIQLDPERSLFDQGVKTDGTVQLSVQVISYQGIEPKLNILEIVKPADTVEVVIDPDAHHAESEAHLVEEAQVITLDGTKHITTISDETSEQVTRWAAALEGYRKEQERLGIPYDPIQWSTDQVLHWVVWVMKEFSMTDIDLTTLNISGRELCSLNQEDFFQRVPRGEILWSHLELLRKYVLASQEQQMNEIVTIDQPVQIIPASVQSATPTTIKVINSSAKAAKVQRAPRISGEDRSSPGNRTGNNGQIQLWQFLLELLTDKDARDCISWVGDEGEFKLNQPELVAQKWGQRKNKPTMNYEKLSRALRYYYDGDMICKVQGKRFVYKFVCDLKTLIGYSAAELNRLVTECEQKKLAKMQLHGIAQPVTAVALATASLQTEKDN
To be noted: protein: recombinant; tags: N-terminal GST; dsDNA, one strand shown. The method, boiled down: as §1

The target in assay [4] is T4, ERG (Homo sapiens, UniProt P11308 1-479).
T4 sequence: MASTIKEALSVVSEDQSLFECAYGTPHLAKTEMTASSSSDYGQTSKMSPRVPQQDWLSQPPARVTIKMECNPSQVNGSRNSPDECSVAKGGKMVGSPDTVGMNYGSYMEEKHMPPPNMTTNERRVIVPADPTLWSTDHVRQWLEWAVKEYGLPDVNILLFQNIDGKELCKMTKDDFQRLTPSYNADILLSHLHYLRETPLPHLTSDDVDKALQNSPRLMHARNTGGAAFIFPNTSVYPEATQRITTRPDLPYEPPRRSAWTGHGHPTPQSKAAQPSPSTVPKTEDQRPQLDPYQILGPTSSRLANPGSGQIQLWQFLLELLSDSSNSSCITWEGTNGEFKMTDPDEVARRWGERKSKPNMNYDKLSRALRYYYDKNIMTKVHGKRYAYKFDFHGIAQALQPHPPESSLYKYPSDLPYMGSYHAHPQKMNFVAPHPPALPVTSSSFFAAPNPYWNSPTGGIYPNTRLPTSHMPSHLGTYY
To be noted: protein: recombinant; tags: N-terminal GST; dsDNA, one strand shown. The method, boiled down: as §1

Assay [5] deals with ELF1 (Homo sapiens, UniProt P32519 1-619). To be noted: protein: recombinant; tags: N-terminal GST; dsDNA, one strand shown. The method in brief:
as §1

Assay [6] addresses T5, EHF (Homo sapiens, UniProt Q9NZC4 1-300).
T5 sequence: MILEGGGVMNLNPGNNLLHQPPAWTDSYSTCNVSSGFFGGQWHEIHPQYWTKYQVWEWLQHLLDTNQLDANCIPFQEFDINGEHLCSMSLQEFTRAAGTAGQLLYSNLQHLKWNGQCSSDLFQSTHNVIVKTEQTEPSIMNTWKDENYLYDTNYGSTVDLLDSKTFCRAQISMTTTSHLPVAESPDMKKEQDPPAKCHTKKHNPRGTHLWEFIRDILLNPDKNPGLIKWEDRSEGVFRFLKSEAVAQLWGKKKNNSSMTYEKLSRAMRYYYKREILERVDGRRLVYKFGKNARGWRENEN
To be noted: protein: recombinant; tags: N-terminal GST; dsDNA, one strand shown. The method in brief: as §1

Assay [7] concerns the target SPI1 (Homo sapiens, UniProt P17947 1-270). To be noted: protein: recombinant; tags: N-terminal GST; dsDNA, one strand shown. The method, boiled down:
as §1

The target in assay [8] is SPIB (Homo sapiens, UniProt Q01892 1-262). To be noted: protein: recombinant; tags: N-terminal GST; dsDNA, one strand shown. The method in brief:
as §1

Assay [9] deals with T6, ELK3 (Homo sapiens, UniProt P41970 1-407).
T6 sequence: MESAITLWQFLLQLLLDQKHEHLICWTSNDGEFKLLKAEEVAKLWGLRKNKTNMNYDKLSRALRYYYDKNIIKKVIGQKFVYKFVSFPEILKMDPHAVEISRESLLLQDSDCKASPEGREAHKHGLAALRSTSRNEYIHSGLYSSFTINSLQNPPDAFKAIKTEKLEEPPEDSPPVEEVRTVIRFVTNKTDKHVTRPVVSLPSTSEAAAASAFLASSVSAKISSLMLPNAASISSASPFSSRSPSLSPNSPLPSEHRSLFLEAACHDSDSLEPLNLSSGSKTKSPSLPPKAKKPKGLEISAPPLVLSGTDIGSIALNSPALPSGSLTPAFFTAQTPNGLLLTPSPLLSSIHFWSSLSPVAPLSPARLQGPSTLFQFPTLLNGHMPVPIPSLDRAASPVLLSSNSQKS
To be noted: protein: recombinant; tags: N-terminal GST; dsDNA, one strand shown. The method, boiled down: as §1

Assay [10] deals with T7, FEV (Homo sapiens, UniProt Q99581 1-238).
T7 sequence: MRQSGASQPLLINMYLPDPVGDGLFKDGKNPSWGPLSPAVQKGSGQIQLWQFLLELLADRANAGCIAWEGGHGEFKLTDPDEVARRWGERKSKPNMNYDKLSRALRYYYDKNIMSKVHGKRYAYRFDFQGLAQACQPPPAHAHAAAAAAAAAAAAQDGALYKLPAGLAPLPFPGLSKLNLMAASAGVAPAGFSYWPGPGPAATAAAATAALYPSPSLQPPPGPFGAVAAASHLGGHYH
To be noted: protein: recombinant; tags: N-terminal GST; dsDNA, one strand shown. The method, boiled down:
as §1

Assay [11] addresses ETV5 (Homo sapiens, UniProt P41161 1-510). To be noted: protein: recombinant; tags: N-terminal GST; dsDNA, one strand shown. The method, boiled down: as §1
The target of assay [12] is HSF1 (Homo sapiens, UniProt Q00613 1-529). To be noted: protein: recombinant; tags: N-terminal GST; chain copies: 3; dsDNA, one strand shown. The method, boiled down: as §1
Sequence of HSF1 (Q00613 whole entry): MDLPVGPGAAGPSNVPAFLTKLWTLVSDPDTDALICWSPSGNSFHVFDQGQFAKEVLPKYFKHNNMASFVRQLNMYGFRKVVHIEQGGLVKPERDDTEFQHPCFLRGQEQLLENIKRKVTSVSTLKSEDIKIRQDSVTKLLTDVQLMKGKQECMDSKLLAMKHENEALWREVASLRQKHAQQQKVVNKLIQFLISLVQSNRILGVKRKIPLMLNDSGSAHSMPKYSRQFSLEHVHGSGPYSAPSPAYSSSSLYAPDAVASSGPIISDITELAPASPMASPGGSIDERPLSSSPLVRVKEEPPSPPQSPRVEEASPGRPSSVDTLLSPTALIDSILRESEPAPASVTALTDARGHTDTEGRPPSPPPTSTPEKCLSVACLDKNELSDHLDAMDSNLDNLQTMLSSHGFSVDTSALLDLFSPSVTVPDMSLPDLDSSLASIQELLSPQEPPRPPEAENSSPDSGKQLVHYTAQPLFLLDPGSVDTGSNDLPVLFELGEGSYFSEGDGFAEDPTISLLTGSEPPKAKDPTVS
For assay [13], the target named is T8, SPIC (Homo sapiens, UniProt Q8N5J4 1-248).
T8 sequence: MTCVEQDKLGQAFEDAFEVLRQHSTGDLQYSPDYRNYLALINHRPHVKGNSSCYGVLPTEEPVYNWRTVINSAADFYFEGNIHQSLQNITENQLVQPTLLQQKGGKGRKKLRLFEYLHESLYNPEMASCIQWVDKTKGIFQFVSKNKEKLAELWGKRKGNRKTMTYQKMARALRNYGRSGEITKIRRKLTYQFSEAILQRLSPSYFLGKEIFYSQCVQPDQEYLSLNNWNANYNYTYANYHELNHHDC
To be noted: protein: recombinant; tags: N-terminal GST; dsDNA, one strand shown. The method, boiled down:
as §1

The target of assay [14] is ELF4 (Homo sapiens, UniProt Q99607 1-663). To be noted: protein: recombinant; tags: N-terminal GST; dsDNA, one strand shown. The method, boiled down: as §1
Sequence of ELF4 (Q99607 whole entry): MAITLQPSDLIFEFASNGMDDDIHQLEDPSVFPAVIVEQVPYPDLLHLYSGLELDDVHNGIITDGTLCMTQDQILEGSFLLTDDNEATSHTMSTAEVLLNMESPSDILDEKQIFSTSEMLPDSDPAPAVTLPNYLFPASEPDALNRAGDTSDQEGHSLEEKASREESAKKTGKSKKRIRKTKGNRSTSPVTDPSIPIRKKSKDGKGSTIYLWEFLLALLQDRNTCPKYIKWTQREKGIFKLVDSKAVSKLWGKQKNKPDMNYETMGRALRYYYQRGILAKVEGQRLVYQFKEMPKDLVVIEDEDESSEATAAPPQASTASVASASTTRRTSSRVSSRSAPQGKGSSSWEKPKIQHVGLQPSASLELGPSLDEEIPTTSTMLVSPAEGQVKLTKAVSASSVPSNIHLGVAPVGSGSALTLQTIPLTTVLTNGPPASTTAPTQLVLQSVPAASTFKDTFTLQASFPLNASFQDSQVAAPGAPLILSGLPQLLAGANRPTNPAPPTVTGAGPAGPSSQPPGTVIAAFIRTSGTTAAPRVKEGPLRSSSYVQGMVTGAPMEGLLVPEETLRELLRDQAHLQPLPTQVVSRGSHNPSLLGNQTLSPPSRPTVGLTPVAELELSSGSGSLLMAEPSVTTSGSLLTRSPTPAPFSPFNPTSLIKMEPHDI
For assay [15], the target named is T9, ELK4 (Homo sapiens, UniProt P28324-2 1-405).
T9 sequence: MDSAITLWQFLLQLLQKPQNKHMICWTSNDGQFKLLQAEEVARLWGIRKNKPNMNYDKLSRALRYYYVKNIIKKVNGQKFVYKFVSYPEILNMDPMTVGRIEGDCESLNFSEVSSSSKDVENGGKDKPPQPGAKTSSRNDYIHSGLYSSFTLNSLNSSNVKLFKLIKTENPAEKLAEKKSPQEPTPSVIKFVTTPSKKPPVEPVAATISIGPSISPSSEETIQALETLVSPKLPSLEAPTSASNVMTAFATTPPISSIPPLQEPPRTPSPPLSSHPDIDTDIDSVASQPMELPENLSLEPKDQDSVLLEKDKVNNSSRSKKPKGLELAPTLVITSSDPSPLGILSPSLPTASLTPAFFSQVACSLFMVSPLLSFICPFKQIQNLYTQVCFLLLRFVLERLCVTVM
To be noted: protein: recombinant; tags: N-terminal GST; dsDNA, one strand shown. The method in brief:
as §1

The target in assay [16] is T10, ETV2 (Homo sapiens, UniProt O00321 1-342).
T10 sequence: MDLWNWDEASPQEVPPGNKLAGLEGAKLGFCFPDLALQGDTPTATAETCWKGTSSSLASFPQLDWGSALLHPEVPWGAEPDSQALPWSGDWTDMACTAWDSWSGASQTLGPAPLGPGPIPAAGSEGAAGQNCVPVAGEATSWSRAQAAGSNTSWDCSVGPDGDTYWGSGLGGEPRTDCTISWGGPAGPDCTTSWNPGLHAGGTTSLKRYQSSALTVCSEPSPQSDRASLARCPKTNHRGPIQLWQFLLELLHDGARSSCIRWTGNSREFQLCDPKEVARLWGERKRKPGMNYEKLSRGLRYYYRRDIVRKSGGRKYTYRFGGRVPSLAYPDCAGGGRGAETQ
To be noted: protein: recombinant; tags: N-terminal GST; dsDNA, one strand shown. The method in brief:
as §1

Assay [17] addresses T11, ELF3 (Homo sapiens, UniProt P78545 1-371).
T11 sequence: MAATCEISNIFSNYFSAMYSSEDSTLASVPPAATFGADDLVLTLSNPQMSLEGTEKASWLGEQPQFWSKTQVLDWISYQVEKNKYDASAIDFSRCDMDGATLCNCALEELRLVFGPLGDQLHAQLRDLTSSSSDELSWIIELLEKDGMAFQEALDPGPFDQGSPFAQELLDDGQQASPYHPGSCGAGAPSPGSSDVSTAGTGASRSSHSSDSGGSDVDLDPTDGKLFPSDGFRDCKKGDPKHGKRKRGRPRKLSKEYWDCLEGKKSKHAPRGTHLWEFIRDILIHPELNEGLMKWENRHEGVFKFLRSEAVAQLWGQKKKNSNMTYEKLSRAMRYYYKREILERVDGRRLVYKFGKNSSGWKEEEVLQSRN
To be noted: protein: recombinant; tags: N-terminal GST; dsDNA, one strand shown. The method in brief:
as §1

Assay [18] concerns the target ETV1 (Homo sapiens, UniProt P50549 1-477). To be noted: protein: recombinant; tags: N-terminal GST; dsDNA, one strand shown. The method, boiled down: as §1

Sequence of ETV1 (P50549 whole entry): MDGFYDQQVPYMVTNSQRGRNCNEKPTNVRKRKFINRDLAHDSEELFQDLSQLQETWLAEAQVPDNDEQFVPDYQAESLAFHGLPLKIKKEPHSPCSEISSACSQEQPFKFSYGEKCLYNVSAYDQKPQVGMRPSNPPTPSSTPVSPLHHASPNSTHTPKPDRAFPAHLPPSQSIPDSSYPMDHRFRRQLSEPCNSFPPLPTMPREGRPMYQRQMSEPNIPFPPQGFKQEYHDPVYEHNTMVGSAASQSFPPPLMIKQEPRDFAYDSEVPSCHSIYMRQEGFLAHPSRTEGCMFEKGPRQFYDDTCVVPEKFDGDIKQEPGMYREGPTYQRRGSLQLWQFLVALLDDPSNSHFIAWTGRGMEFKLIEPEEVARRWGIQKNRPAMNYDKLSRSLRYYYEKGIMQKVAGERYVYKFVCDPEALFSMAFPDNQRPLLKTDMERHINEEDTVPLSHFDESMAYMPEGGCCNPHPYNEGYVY
Sequence of ETV5 (P41161 whole entry): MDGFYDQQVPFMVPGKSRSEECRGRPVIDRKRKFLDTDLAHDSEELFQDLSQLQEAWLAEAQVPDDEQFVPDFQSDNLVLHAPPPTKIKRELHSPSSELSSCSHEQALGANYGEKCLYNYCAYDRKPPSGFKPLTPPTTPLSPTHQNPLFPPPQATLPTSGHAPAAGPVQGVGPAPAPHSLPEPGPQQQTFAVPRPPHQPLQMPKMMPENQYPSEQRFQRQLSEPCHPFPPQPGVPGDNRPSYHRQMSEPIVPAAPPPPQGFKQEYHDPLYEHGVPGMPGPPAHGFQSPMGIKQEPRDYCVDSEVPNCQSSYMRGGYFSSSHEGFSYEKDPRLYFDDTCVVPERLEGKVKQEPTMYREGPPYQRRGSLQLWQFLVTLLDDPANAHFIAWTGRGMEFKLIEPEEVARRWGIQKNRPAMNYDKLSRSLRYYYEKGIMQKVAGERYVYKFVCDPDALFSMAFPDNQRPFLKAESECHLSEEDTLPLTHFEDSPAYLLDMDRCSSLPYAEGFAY
Sequence of ELF1 (P32519 whole entry): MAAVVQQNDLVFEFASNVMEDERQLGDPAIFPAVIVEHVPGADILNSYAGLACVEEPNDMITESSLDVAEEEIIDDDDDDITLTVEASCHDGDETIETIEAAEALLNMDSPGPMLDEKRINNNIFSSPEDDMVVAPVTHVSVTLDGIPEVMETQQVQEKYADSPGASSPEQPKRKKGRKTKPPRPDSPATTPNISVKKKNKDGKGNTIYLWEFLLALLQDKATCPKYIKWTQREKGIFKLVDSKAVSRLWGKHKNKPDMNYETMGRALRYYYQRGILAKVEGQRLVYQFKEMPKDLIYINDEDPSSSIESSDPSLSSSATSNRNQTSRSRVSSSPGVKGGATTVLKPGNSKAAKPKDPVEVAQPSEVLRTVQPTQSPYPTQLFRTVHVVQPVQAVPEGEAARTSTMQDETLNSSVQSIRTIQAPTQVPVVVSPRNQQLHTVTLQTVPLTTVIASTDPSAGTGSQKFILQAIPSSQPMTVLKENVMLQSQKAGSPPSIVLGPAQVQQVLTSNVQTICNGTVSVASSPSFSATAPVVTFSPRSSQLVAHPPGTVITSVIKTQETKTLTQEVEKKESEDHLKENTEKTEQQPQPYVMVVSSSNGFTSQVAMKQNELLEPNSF
Sequence of SPIB (Q01892 whole entry): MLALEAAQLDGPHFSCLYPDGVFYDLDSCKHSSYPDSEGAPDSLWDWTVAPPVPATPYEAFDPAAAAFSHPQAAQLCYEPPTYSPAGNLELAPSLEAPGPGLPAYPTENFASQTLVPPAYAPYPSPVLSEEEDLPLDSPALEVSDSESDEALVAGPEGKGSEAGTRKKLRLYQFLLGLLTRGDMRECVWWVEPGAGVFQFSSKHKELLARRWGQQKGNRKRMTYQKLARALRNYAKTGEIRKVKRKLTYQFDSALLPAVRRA

Take ACGGAA: the binding signal in assay [1] was 1.66 fold enrichment (6-mer frequency, TF over GST control); in assay [2] it was 1.69 fold enrichment (6-mer frequency, TF over GST control); in assay [3], 1.58 fold enrichment (6-mer frequency, TF over GST control); in assay [4], 1.93 fold enrichment (6-mer frequency, TF over GST control); in assay [5], 1.62 fold enrichment (6-mer frequency, TF over GST control); in [6], 2 fold enrichment (6-mer frequency, TF over GST control). Further, the binding signal was 2.02 fold enrichment (6-mer frequency, TF over GST control) in assay [7]; 1.93 fold enrichment (6-mer frequency, TF over GST control) in assay [8]; 1.94 fold enrichment (6-mer frequency, TF over GST control) in assay [9]; 1.83 fold enrichment (6-mer frequency, TF over GST control) in [10]; 1.94 fold enrichment (6-mer frequency, TF over GST control) in assay [11]; 1.01 fold enrichment (6-mer frequency, TF over GST control) in [12]. Further, the binding signal in assay [13] is 1.69 fold enrichment (6-mer frequency, TF over GST control); in assay [14] it was 1.61 fold enrichment (6-mer frequency, TF over GST control); in [15], 1.5 fold enrichment (6-mer frequency, TF over GST control); in [16], 1.75 fold enrichment (6-mer frequency, TF over GST control); in assay [17] it was 1.89 fold enrichment (6-mer frequency, TF over GST control); in assay [18], 1.85 fold enrichment (6-mer frequency, TF over GST control).
